Test results taken from PubChem BioAssay (Tox21).
Inconclusive results are not listed. Active and inactive are the calls of the source. Unless noted, calls come from the whole dose curve; as a rule, active = well fitted curve in the direction sought with a large enough effect in the repeat runs; inconclusive = weak or mixed curves; inactive = no such curve, though single readings can be large; an effect the other way counts as inactive or inconclusive.

Columns and labels:
[1] = qHTS assay to identify small molecule HDAC inhibitors - cell viability counter screen (AID 1259365); note: series mostly up to about 92 µM; nearly all actives have a fitted effect of over 50% in size
How it was run: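 After overnight seeding at 1,500 cells per well, wild-type HCT-116 cultures took up compounds in DMSO for 2hr at 37 C. Viable cell content came from luminescence with CellTiter-Glo.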

[2] = qHTS assay to identify small molecule agonists of the sonic hedgehog signaling (Shh) pathway - cell viability counter screen (AID 1259366); note: nearly all actives have a fitted effect of over 50% in size
How it was run: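 Same-well cytotoxicity read. Gli1-Luc reporter 3T3 cells; compounds 24hr, 37C/5% CO2; CellTiter-Fluor fluorescence.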

[3] = qHTS assay to identify small molecule antagonists of the sonic hedgehog signaling (Shh) pathway - cell viability counter screen (AID 1259367); note: nearly all actives have a fitted effect of over 55% in size
How it was run: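 Conditioned medium drove Shh signaling in 3T3 Gli1-Luc cells exposed to compounds at 37C and 5% CO2. Viability was determined from CellTiter-Fluor fluorescence, with reagent incubated 1 hr after 23 hr of treatment.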

[4] = qHTS assay to identify small molecule agonists of the sonic hedgehog signaling (Shh) pathway (AID 1259368; calls by dose curve;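 note: NIH/3T3-derived 3T3Gli1-Luc cells carrying a stable Gli1-driven firefly luciferase reporter; series mostly up to about 92 µM; nearly all actives have a fitted effect of over 15% in size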)
How it was run: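 Hedgehog pathway agonism scored by increased firefly luciferase luminescence in 3T3Gli1-Luc cells treated 24 hr at 37 C; detection used a 30 min room-temperature reagent incubation.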

[5] = qHTS assay to identify small molecule antagonists of the sonic hedgehog signaling (Shh) pathway (AID 1259369; calls by dose curve; note: nearly all actives have a fitted effect of over 45% in size)
How it was run: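 NIH/3T3 stable Gli1-Luc clone, 2,000 cells/well, 4hr settle; cpd + conditioned medium 24hr; Luc reagent 30min RT; luminescence.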

[6] = qHTS assay to identify small molecule agonists of the androgen receptor (AR) signaling pathway in the presence of an antagonist - cell viability counter screen (AID 1259379);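 note: MDA-kb2 human breast cancer cells carrying an MMTV luciferase reporter; series mostly up to about 92 µM; nearly all actives have a fitted effect of over 25% in size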
How it was run: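 MDA-kb2 viability measured by CellTiter-Fluor fluorescence in the same wells as the luciferase signal; nilutamide 3.0uM final; 15-point compound titration; 16 hr at 37C.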

[7] = qHTS assay to identify small molecule agonists of the estrogen receptor beta (ER-beta) signaling pathway - cell viability counter screen (AID 1259380); note: nearly all actives have a fitted effect of over 30% in size
How it was run: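 Measured: luminescence from CellTiter-Glo after 30 min at room temperature, added to wells already read for the LiveBLAzer FRET reporter (2 hr substrate); ER-beta-UAS-bla HEK293T cells had 16 hr compound treatment at 37C, 5% CO2.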

[8] = molecular target: Androgen receptor (Homo sapiens) (UniProt P10275); experiment: qHTS assay to identify small molecule agonists of the androgen receptor (AR) signaling pathway in the presence of an antagonist (AID 1259381; calls by dose curve; note: nearly all actives have a fitted effect of over 15% in size)
Sequence of Androgen receptor (Homo sapiens) (P10275 whole entry, looked up): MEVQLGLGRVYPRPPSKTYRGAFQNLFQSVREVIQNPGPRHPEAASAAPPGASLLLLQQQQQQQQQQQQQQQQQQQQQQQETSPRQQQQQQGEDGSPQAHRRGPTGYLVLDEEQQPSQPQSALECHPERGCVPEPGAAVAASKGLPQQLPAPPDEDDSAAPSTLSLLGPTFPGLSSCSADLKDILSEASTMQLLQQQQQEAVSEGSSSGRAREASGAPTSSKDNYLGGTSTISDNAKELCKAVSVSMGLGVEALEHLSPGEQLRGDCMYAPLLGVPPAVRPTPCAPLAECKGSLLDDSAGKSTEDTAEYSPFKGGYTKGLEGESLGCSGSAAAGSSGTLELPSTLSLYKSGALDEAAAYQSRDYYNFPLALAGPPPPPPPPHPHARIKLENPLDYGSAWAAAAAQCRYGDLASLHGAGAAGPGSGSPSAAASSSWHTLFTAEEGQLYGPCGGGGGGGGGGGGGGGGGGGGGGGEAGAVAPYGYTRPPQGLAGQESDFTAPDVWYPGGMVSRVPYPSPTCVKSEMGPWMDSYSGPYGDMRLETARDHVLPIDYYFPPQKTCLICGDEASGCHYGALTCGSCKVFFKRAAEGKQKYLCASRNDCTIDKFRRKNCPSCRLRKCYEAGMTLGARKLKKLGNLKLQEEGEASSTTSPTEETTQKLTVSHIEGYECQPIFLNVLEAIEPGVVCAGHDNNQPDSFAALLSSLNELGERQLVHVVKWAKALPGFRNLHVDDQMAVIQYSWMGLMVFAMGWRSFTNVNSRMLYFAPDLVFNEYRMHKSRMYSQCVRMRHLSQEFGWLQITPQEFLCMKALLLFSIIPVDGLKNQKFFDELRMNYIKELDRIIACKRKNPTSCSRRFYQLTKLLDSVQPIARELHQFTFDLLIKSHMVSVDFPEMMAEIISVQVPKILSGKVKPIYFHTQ
How it was run: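 Luminescent ONE-Glo read, 30min at room temperature, follows 16hr compound exposure (15 concentrations) of MDA-kb2 cells at 37C, 0% CO2, with nilutamide added at 3.0uM final.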

[9] = qHTS assay to identify small molecule antagonists of the estrogen receptor beta (ER-beta) signaling pathway - cell viability counter screen (AID 1259382); note: series mostly up to about 92 µM; nearly all actives have a fitted effect of over 55% in size
How it was run: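 Readout: luminescence, CellTiter-Glo, same wells as bla assay. System: ER-beta-UAS-bla GripTite HEK293T, 2% charcoal-stripped FBS. Exposure: compounds plus 1nM 17-beta-estradiol, 16 hr, 37C.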

[10] = molecular target: Estrogen receptor (Homo sapiens) (UniProt P03372); experiment: qHTS assay to identify small molecule agonists of the estrogen receptor alpha (ER-alpha) signaling pathway in the presence of an antagonist (AID 1259383; calls by dose curve; note: top concentration of the series differs between compounds; nearly all actives have a fitted effect of over 15% in size)
Sequence of Estrogen receptor (Homo sapiens) (P03372 whole entry, looked up): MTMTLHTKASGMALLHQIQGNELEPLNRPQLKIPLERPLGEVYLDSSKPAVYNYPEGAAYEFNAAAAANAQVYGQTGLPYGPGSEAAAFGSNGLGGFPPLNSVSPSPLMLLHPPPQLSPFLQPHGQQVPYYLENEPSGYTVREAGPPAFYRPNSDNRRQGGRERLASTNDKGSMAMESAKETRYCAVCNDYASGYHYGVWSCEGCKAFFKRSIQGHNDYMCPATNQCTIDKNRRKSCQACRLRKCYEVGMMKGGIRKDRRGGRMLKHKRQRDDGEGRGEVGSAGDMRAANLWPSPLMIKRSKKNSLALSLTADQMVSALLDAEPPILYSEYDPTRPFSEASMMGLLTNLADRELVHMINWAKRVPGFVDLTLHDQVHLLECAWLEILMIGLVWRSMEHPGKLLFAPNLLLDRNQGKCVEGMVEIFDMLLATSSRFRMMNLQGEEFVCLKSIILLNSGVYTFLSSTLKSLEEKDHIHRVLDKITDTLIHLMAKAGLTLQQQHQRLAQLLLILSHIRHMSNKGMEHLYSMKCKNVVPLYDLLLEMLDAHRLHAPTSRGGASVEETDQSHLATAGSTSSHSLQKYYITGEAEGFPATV
How it was run: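 Quantitative HTS confirmation: compounds titrated at 15 concentrations onto estrogen-deprived VM7Luc4E2 cells carrying a four-ERE luciferase construct, with ICI-182,780 present at 10.0nM final. Signal is luminescence after 22hr exposure.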

[11] = qHTS assay to identify small molecule agonists or antagonists of the thyroid stimulating hormone receptor (TSHR) signaling pathway - wild type cell line counter screen (AID 1259384; calls by dose curve)
How it was run: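 Wild-type HEK293 cells were plated 18 h at 37 C/5% CO2, pin-dosed with compound plus Ro20-1724 medium, held 30 min at room temperature, then given cAMP-d2 and anti-cAMP-cryptate; fluorescence was read after 1 h. Fifteen concentrations, triplicate.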

[12] = molecular target: Thyrotropin receptor (Homo sapiens) (UniProt P16473); experiment: qHTS assay to identify small molecule antagonists of the thyroid stimulating hormone receptor (TSHR) signaling pathway (AID 1259385; calls by dose curve; note: nearly all actives have a fitted effect of over 20% in size)
Sequence of Thyrotropin receptor (Homo sapiens) (P16473 whole entry, looked up): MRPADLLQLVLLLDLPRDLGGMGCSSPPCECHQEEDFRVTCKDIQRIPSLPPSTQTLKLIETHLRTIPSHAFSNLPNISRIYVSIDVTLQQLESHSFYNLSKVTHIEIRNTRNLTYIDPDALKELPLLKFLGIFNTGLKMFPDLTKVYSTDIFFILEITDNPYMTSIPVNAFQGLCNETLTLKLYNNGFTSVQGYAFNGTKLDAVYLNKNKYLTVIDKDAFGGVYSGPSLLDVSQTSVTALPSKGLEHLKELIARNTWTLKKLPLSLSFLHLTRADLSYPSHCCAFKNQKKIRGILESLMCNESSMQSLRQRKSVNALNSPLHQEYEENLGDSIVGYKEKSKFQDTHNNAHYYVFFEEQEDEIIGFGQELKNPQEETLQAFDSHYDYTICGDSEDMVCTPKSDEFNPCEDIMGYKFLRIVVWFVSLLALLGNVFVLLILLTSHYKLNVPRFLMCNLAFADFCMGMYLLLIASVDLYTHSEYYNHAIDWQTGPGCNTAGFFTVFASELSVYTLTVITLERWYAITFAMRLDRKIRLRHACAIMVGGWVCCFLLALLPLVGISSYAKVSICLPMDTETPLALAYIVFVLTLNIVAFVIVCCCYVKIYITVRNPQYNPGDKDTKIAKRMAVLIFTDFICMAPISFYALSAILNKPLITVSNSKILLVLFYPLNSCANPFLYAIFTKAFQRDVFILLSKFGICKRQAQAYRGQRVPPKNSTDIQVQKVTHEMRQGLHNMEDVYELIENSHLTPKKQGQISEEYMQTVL
How it was run: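 TSHR-HEK293 cells were plated and held 18 h at 37C/5% CO2, then given compound plus Ro20-1724 and stimulated with TSH at 1.5 ng/mL final. After 30 min at room temperature, cAMP was detected with cAMP-d2/anti-cAMP-cryptate (1 h) by fluorescence.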

[13] = qHTS assay to identify small molecule agonists of the estrogen receptor alpha (ER-alpha) signaling pathway in the presence of an antagonist - cell viability counter screen (AID 1259386);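 note: series mostly up to about 92 µM; cells exposed to compounds for 22 h at 37 °C before the viability read; nearly all actives have a fitted effect of over 30% in size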
How it was run: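 The test measures whether compounds kill ER-alpha reporter cells (VM7Luc4E2) under antagonist co-treatment (ICI-182,780, 10.0nM). Fluorescence from CellTiter-Fluor is read after a 22hr exposure.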

[14] = molecular target: Progesterone receptor (Homo sapiens) (UniProt P06401); experiment: qHTS assay to identify small molecule agonists of the progesterone receptor (PR) signaling pathway (AID 1346784; calls by dose curve; note: nearly all actives have a fitted effect of over 30% in size)
Sequence of Progesterone receptor (Homo sapiens) (P06401 whole entry, looked up): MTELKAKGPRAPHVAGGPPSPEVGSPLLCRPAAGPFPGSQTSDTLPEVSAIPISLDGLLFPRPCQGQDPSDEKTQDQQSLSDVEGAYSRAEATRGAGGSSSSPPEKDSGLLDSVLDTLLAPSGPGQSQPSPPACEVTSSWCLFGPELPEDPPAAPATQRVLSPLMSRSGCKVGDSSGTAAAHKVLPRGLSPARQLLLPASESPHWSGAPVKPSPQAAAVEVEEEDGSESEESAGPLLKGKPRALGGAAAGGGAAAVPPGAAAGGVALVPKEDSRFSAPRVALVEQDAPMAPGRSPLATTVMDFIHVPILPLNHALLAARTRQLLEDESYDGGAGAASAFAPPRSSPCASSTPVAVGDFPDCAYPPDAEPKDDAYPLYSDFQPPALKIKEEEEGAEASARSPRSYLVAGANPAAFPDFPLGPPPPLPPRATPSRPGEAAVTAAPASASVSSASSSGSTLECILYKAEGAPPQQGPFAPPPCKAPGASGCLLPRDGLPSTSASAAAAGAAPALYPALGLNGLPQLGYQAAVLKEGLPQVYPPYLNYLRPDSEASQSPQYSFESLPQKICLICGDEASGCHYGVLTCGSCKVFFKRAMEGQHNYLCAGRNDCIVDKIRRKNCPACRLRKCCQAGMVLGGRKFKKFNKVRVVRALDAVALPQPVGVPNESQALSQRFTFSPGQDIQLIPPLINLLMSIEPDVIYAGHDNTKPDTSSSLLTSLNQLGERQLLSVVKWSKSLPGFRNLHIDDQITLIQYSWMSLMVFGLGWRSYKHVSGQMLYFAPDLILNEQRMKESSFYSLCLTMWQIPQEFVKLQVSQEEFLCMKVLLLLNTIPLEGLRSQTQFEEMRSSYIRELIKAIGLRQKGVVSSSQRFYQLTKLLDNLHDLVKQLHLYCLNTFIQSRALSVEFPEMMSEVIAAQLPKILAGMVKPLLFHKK
How it was run: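 Compounds were tested for PR agonism in HEK 293T cells bearing a beta-lactamase gene under UAS control. Treatment lasted 16 hr at 37C; signal came from fluorescence of a FRET substrate.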

[15] = molecular target: Progesterone receptor (Homo sapiens) (UniProt P06401); experiment: qHTS assay to identify small molecule antagonists of the progesterone receptor (PR) signaling pathway (AID 1346795; active = well fitted inhibition curve with a large enough effect in the signal ratio in the repeat runs, not every such curve was filed as active; the % refers to the signal ratio)
How it was run: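 In HEK293T cells bearing the PR-UAS-bla reporter, compound effects on promegestone-driven (1 nM) beta-lactamase expression are assessed after 16 hr using a fluorescent FRET substrate incubated 2 hr at room temperature.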

[16] = qHTS assay to identify small molecule antagonists of the progesterone receptor (PR) signaling pathway - cell viability counter screen (AID 1346798); note: series mostly up to about 92 µM; nearly all actives have a fitted effect of over 50% in size
How it was run: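 Following a 4 hr attachment, PR-UAS-bla HEK293T cells in charcoal-stripped FBS medium were exposed to compounds with R5020 for 16 hr; CellTiter-Glo was added and luminescence read after 30 min at room temperature.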

[17] = qHTS assay to identify small molecule agonists of the progesterone receptor (PR) signaling pathway - cell viability counter screen (AID 1346799; calls by dose curve; note: nearly all actives have a fitted effect of over 45% in size)
How it was run: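 Here, 3,000 PR-UAS-bla HEK293T cells per well were treated with compounds for 16 hr after a 6 hr preincubation at 37C and 5% CO2; cell viability is the CellTiter-Glo luminescence signal.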

[18] = qHTS assay to identify small molecule antagonists of the TGF-beta/Smad signaling pathway - cell viability counter screen (AID 1346824); note: nearly all actives have a fitted effect of over 50% in size
How it was run: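 SBE-bla HEK 293T cells were plated overnight at 37 C, then given compounds in DMSO plus TGF-beta1 (added as 0.25 ng/mL solution) for 5 hr. After the bla read, CellTiter-Glo was added to the same wells and luminescence read after 30 min at room temperature.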

[19] = molecular target: Estrogen receptor beta (Homo sapiens) (UniProt Q92731); experiment: qHTS assay to identify small molecule agonists of the estrogen receptor beta (ER-beta) signaling pathway (AID 1259377; active = well fitted activation curve with a large enough effect in the signal ratio in the repeat runs, not every such curve was filed as active; the % refers to the signal ratio)
Sequence of Estrogen receptor beta (Homo sapiens) (Q92731 whole entry, looked up): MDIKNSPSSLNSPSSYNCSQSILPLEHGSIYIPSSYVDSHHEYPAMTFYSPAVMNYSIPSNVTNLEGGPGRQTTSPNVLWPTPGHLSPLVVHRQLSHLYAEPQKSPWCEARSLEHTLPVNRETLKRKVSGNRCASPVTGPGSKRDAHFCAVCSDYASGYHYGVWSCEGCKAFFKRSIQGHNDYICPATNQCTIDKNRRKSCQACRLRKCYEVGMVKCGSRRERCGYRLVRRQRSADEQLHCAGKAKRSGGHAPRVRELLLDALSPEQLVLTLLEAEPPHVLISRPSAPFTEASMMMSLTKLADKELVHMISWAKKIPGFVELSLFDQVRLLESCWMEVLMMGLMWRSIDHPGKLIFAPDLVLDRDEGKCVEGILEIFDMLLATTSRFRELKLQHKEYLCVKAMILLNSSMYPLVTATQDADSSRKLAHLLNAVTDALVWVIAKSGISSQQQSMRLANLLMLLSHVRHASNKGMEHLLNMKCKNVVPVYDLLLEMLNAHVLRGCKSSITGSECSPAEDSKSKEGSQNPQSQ
How it was run: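 Read-out: beta-lactamase FRET fluorescence. Cell line: ER-beta-UAS-bla HEK293T in 2% charcoal-stripped FBS. Exposure: 16 hr at 37C. Substrate step: 2 h at room temperature.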

[20] = molecular target: Estrogen receptor beta (Homo sapiens) (UniProt Q92731); experiment: qHTS assay to identify small molecule antagonists of the estrogen receptor beta (ER-beta) signaling pathway (AID 1259378; active = well fitted inhibition curve with a large enough effect in the signal ratio in the repeat runs, not every such curve was filed as active; the % refers to the signal ratio)
How it was run: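 ER-beta-UAS-bla HEK293T (GripTite) cells in 2% charcoal-stripped FBS medium were preincubated 6 hr at 37C, dosed with compound, then stimulated with 1 nM E2 (final) for 16 hr; beta-lactamase reporter read by B/G FRET fluorescence after 2 hr substrate loading.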

Measured: Potency

C/C=C(\C)C(C)=O
not listed: [19] | [20]
inactive: all other assays above

O=C=NCC1CCCC(CN=C=O)C1 (centres undefined)
not listed: [8] | [13] | [14] | [15] | [20]
inactive: all other assays above

CCCCOCC(C)O (centres undefined)
not listed: [8] | [19] | [20]
inactive: all other assays above

CCCCCCCCCCCCCCCCCC#N
not listed: [8] | [10] | [17] | [20]
inactive: all other assays above

C=C(C)[C@@H]1CC=C(C)C(=O)C1
not listed: [8] | [9] | [10] | [11] | [20]
inactive: all other assays above

COc1nc(N)nc2nc[nH]c12
not listed: [8] | [10] | [13] | [20]
inactive: all other assays above

C=CC/C=C/C
not listed: [8] | [10] | [11] | [19]
inactive: all other assays above

CCCCC1CCC(O)CC1 (centres undefined)
not listed: [9] | [10] | [11] | [12] | [13] | [19] | [20]
inactive: all other assays above

CC1(C)[C@H]2CC[C@](C)(C2)[C@H]1O
not listed: [8] | [20]
inactive: all other assays above
